Calb FLC – affects C. albicans growth with fluconazole; AID 1979; 300,000 compounds, 0.57% hits; C. albicans CaCi-2 (fluconazole-resistant clinical isolate) + fluconazole, Alamar Blue growth, 48 h; growth inhibition, % (test concentration not listed);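 active = growth inhibition above about 58% in most replicates, limit read from the data, passing the limit was not always enough; inconclusive = exactly half the replicates above a set limit; inactive = most replicates below a set limit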;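 note: all wells also contain fluconazole at 8 µg/ml as a sub-toxic cotreatment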
Fh CTSL1 inh – cathepsin L1 inhibition, PFM18AAP counter-screen. recombinant F. hepatica cathepsin L1, Z-Leu-Arg-MCA fluorescence. inhibition, % at 5.96 µM. 300,000 compounds, 0.49% hits. AID 1906;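 active = inhibition above the mean of all tested compounds plus 3 SD, set per screening campaign, cut at about 17% in these data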
M18AAP inhibitor – blocks P. falciparum M18 aspartyl aminopeptidase | recombinant PfM18AAP, H-Glu-NHMec fluorogenic cleavage | inhibition, % at 7.35 µM | 290,000 compounds, 1.2% hits;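 active = inhibition above the campaign mean inhibition over all tested compounds plus 3 SD, cut at about 28% in these data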
Rin1 Abl inh – inhibitors of human Rin1-Abl protein interaction. P00519+Q13671. TR-FRET Rin1/Abl binding, biochemical. 360,000 compounds, 0.4% hits. AID 588664. inhibition, % at 7.35 µM; in the data active = inhibition above about 5%, passing the limit was not always enough
A number is an active result; – = inactive; ? = inconclusive; · = no result shown. Rows were chosen to be rich in hits. Some 2.1% of all compounds tested hit in one or more screens of this group.

SMILES	Calb FLC	Fh CTSL1 inh	M18AAP inhibitor	Rin1 Abl inh
O=c1c(O[C@@H]2O[C@H](CO)[C@H](O)[C@H](O)[C@H]2O)c(-c2ccc(O)c(O)c2)oc2cc(O)cc(O)c12	·	·	68	·
COc1ccc(CCNC(=O)c2c(O)c3ccccc3n(C)c2=O)cc1	96	–	–	–
CN1CCN(S(=O)(=O)c2cccs2)CC1	–	–	–	–
Cc1cccc(NC(=O)COC(=O)CNC(=O)C2CCCCC2)c1	–	25	–	–
COC(=O)c1ccc(C(=O)OC)c(NC(=O)CN(c2ccccc2)S(=O)(=O)N(C)C)c1	–	37	–	–
Cc1ccccc1C(NC(=O)C1CCN(Cc2ccc(Oc3ccccc3)cc2)CC1)c1ccsc1 (centres undefined)	·	·	·	–
Cc1ccc(-n2ncc(Br)c(Br)c2=O)cc1	97	·	–	–
O=S(=O)(c1ccc(Cl)s1)N1CCCc2cccc(O)c21	68.0	–	–	–
CN(CCO)c1ccc(C=NNc2ccc([N+](=O)[O-])cc2S(=O)(=O)Nc2ccccc2C(=O)O)cc1	·	·	·	–
COc1cc2ccccc2cc1C(=O)OCC(=O)NC1CCS(=O)(=O)C1 (centres undefined)	–	–	–	–
O=Cc1ccc(-c2cccc(C(=O)O)c2)o1	–	–	–	–
O=C(CCC(=O)OCC(=O)c1cccc([N+](=O)[O-])c1)NC1CCCCC1	–	–	–	–
Cc1cc(C)cc(N2CCCn3c2nc2c3c(=O)[nH]c(=O)n2C)c1	–	–	–	–
O=C1C(N2CCOCC2)=C(n2nnc3ccccc32)C(=O)c2ccccc21	–	81	–	–
Cc1ccc(C)c(Nc2c([N+](=O)[O-])c(=O)oc3ccccc23)c1	–	–	–	–
Oc1ccc(Cc2ccc(Cl)cc2)c(O)c1	–	–	–	–
Cc1cccc(NC(=O)C2CCCN(c3ncnc4c3nc3n4CCCCC3)C2)n1 (centres undefined)	–	–	–	–
CCn1cc(C(=O)NCc2ccc3c(c2)OCO3)c(=O)c2cc(S(=O)(=O)N(C)C)ccc21	–	18	–	–
CC(C)(C)c1ccc(-c2cn(-c3ccc(Br)cc3)c3[n+]2CCCS3)cc1	102	·	–	–
COc1ccc(C(=O)NCc2nnc(SCC(=O)Nc3cc(C)on3)o2)cc1OC	–	–	30.4	–
CCn1cc(C(=O)OCC(=O)Nc2cccc(Cl)c2Cl)c(=O)c2ccc(C)nc21	106	–	–	–
O=C(NNc1ccc(Cl)cc1)C1CCC1	84.8	–	–	–
COc1ccccc1NC(=O)CC(c1ccc(F)cc1)c1ccco1 (centres undefined)	–	21	–	–
O=C(O)c1ccc(-c2nc(-c3ccc(Cl)cc3)cs2)cc1	91.0	·	–	–
COC(=O)CSc1nnc([C@H](Cc2ccccc2)NC(=O)OC(C)(C)C)o1	–	–	–	–
SMILES	Calb FLC	Fh CTSL1 inh	M18AAP inhibitor	Rin1 Abl inh
O=C1NN(c2ccccc2)C(=O)/C1=C\c1ccc2c(c1)OCO2	–	–	29	–
CC(C)c1nc2oc3c(=O)[nH]cnc3c2c2c1COC(C)(C)C2	–	–	–	–
Cc1ccc(NC(=S)NNc2ncc(C(F)(F)F)cc2Cl)cc1	–	–	–	–
Nc1nnc(CC(=O)N/N=C/c2ccc(-c3ccc(F)cc3)o2)s1	–	–	–	–
Cn1c(=O)c2c(nc(CN3CCOCC3)n2CC(O)CO)n(C)c1=O (centres undefined)	–	–	–	–
CC1(OC(=O)c2cccs2)C(=O)C=C2C=C3CCCN3C=C2C1=O (centres undefined)	–	–	·	–
CCN(C(=O)CSc1nc2cc(S(=O)(=O)N(CC)CC)ccc2n1CC)C1CCS(=O)(=O)C1 (centres undefined)	·	–	·	–
COc1ccccc1-c1ccc(Nc2ccc(C(=O)N3CCOCC3)cc2)nn1	–	18	–	–
CCOC(=O)c1sc(NC(=O)OC)c(C(=O)OC)c1C	–	–	–	–
CCN(CC)C(=O)CC(c1ccccc1)c1ccco1 (centres undefined)	–	36	–	–
CN(C)c1ccc(-c2ccnc3c2CC(C)(C(=O)NCCC(F)(F)F)O3)cc1 (centres undefined)	·	·	·	–
N=C1/C(=C\c2ccc(SCc3ccccc3)o2)C(=O)N=C2SC=NN12	78	–	–	–
CCCN(CCC)C(=O)CC(c1ccc(F)cc1)c1ccco1 (centres undefined)	–	57	–	–
C/C(=N/NC(=O)c1ccccc1O)c1ccc(N2C(=O)C3CCCCC3C2=O)cc1 (centres undefined)	111	–	–	–
C(#Cc1ccccc1)C[N+]1(CC#Cc2cccc3ccccc23)CCCC1	90	–	–	–
CS/C(=N\S(=O)(=O)c1cccs1)Nc1ccc(Br)cc1F	101.2	–	–	–
CSc1ccc(/C=C/C(=O)Nc2ccccc2)cc1	119	–	–	–
O=C(O)Cc1cn(-c2ccccc2)nc1-c1ccccc1	–	–	–	–
O=c1c(O[C@@H]2O[C@H](CO)[C@@H](O)[C@H](O)[C@H]2O)c(-c2ccc(O)c(O)c2)oc2cc(O)cc(O)c12	·	·	68	·
C=CCN=C1S/C(=C\N(C)C)C(=O)N1S(=O)(=O)c1ccc(C)cc1	·	·	·	–
Cn1c(=O)[nH]c(=O)c2c1nc(Br)n2CCCc1ccccc1	–	·	–	·
Cc1ccc(S(=O)(=O)N(C)C)cc1NC(=O)c1c(-c2c(F)cccc2Cl)noc1C	–	–	–	–
N#Cc1ccc(NC(=O)COC(=O)CNC(=O)C2CCCCC2)cc1	–	31	–	–
O=C(/C=C/c1ccco1)Oc1cc(Br)cc(/C=N/NC(=O)c2ccccc2O)c1	90	–	–	–
CC(C)(C)OC(=O)N[C@@H](COCc1ccccc1)C(=O)N[C@@H](CO)[C@H](O)[C@@H]1C[C@@H]1C(=O)NC1CC1	–	–	–	–
SMILES	Calb FLC	Fh CTSL1 inh	M18AAP inhibitor	Rin1 Abl inh
CC(C)CC(NC(=O)/C(=C\c1ccco1)NC(=O)c1ccco1)C(=O)O (centres undefined)	–	38	–	–
Cc1ccccc1/C=N/Nc1nc2ccccc2c(=O)n1O	–	–	31	–
COc1ccccc1NS(=O)(=O)c1cccc(C(=O)N/N=C(\C)c2ccc(-n3ccnc3)cc2)c1	–	–	30	–
O=C(N=C1SC2CS(=O)(=O)CC2N1Cc1ccc(F)cc1)C1CCCO1 (centres undefined)	–	–	–	–
CCOC(=O)c1c(C)[nH]c(/C(C)=N/O)c1C	–	–	–	–
COCc1cc(C)nc(SCC(=O)Oc2ccccc2)c1C#N	–	–	–	–
CCOc1ccc(N=C2NC(=O)C(CC(=O)Nc3ccccc3)S2)cc1 (centres undefined)	–	19	–	–
CC(Sc1n[nH]c(N)n1)C(=O)Nc1cccc(S(=O)(=O)N2CCOCC2)c1 (centres undefined)	–	–	–	–
COc1cc(C(C)=O)ccc1OCC(O)Cn1nc(C)c(Br)c1C (centres undefined)	–	·	–	–
O=C(c1cc2c(s1)CCCC2)N1CCN(CCO)CC1	·	·	·	–
CN(CC(=O)Nc1ccccc1-c1ccccc1)Cc1ccccc1Cl	–	–	–	–
O=C(NCCN1CCOCC1)c1ccc2c(c1)N(Cc1ccccc1F)C(=O)CS2	–	27.1	–	–
Cc1ccc(-c2csc(NC(=O)c3ccc([N+](=O)[O-])o3)n2)cc1	–	17	–	–
Cc1nc2c(C(=O)NCCC(C)C)c[nH]n2c(=O)c1Cc1ccccc1F	85.1	–	–	–
